IL1B secr inh: qHTS for Inhibitors of Inflammasome Signaling: IL-1-beta AlphaLISA Primary Screen | 360,000 tested, 4.7% active | activity change, % at 57.5 µM | THP-1 LPS/ATP IL-1B secretion, AlphaLISA, 16 h; stronger effect = lower value; in the data active = activity change below about -50%; inconclusive = mostly about -30% to -49%
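THP-1 cells pretreated 1 hr with compounds (up to 57.5 uM final), then stimulated with LPS (250 ng/mL final) plus ATP (1.25 mM final); secreted IL-1B measured by AlphaLISA after 16 hr, decreased signal indicating inhibition.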
HT1080-NT tox: qHTS for induction of synthetic lethality in tumor cells producing 2HG: qHTS for the HT-1080-NT fibrosarcoma cell line. HT-1080-NT fibrosarcoma viability, CellTiter-Glo ATP luminescence, 48 h. Potency, µM (titrated, usually from 46.1 µM), without a hit: top-dose activity, negative = less viability, hits mostly cytotoxic. 360,000 tested, 1.6% active;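 also: NT is the 2HG producing partner of a matched IDH1 knockdown line; potency is read from the fitted curve at half-maximal effect; 0% = DMSO-treated cells and -100% = media-only wells without cells; nearly all actives have a fitted effect of over 55% in size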
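Viability by CellTiter-Glo luminescence after 48 h compound exposure at 37C of HT-1080-NT cells (750/well, RPMI, 5% FBS). % activity scaled between DMSO wells and medium-only wells, then curve-fitted and categorized by curve class.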
DT40 TDP1 CPT: qHTS for Inhibitors of human tyrosyl-DNA phosphodiesterase 1 (TDP1): qHTS in cells in presence of CPT. Potency, µM (top dose mostly 46.2 µM), for inactives: top-dose activity change, negative = growth inhibition, most hits filed as inhibitors. 420,000 tested, 12% active. chicken DT40 Tdp1-/-;hTDP1 cells + 20 nM CPT, ATP luminescence, 48 h. AID 686979, 2013; also: potency is read from the fitted curve at half-maximal effect; nearly all actives have a fitted effect of over 55% in size
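Chicken DT40 Tdp1-/- cells complemented with human TDP1, 400 cells/well, exposed to compounds plus 20 nM camptothecin for at least 48 h at 37 C; viability read as ATP content by CellTiter-Glo luminescence.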
DT40 TDP1 no CPT: qHTS for Inhibitors of human tyrosyl-DNA phosphodiesterase 1 (TDP1): qHTS in cells in absence of CPT; AID 686978, 2013; Potency, µM (highest dose often 46.2 µM), for inactives: at the highest dose activity change, negative = growth inhibition, actives largely listed as inhibitors; 420,000 tested, 15% active; DT40 Tdp1-/- hTDP1 cells, no CPT, ATP luminescence, 48 h; also: potency is read from the fitted curve at half-maximal effect; nearly all actives have a fitted effect of over 55% in size
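DT40 Tdp1-/-;hTDP1 cells, no CPT (DMSO vehicle only), 400 cells/well; compounds pin-transferred; ≥48 hr, 37 °C; CellTiter-Glo 30 min RT dark, luminescence read.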
HT1080 IDH1KD tx: qHTS for induction of synthetic lethality in tumor cells producing 2HG: qHTS for the HT-1080-IDH1KD cell line | HT-1080 IDH1 knockdown viability, ATP luminescence, 48 h | AID 686971, 2013 | Potency, µM (doses to about 46.1 µM), for the others: top-dose activity, negative = toxicity, actives largely listed as cytotoxic | 360,000 tested, 2% active;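 also: potency is read from the fitted curve at half-maximal effect; 0% = DMSO wells and -100% = cell-free medium wells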
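Knockdown cells (IDH1KD HT-1080) received compounds 2 h after plating at 750 cells/well and were kept 48 h at 37 °C in 5% FBS RPMI. A CellTiter-Glo luminescence read gave % activity for curve fitting.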
An asterisk follows results filed as active. Sampled rows, rich in hits. Any-hit rate of the full collection: about 19%. Unless noted, calls follow the shape of the dose curve; as a rule, active = well fitted curve in the direction sought with a large enough effect; inconclusive = small, poorly fitted or top-dose-only effect, or another doubt; inactive = no such curve, though single readings can be large; an effect the other way counts as inactive or inconclusive. Unless noted, % is scaled to controls: 0 for no effect and ±100 for the full control effect.

What do the screens show for `Cc1ccc2c(c1)c1c(c(=O)n(-c3ccccc3)c(=O)n1CC(=O)c1ccc(F)cc1)n2C`?
DT40 TDP1 CPT: 1.5%; DT40 TDP1 no CPT: 3.6%

What do the screens show for `C[C@@]1(C(=O)O)NCCc2cc(O)c(O)cc21`?
DT40 TDP1 CPT: 10.6µM*; DT40 TDP1 no CPT: 10.6µM*

How did Cc1cc(Br)cn2c(Cc3ccccc3)c(-c3cccc(Cl)c3)nc12 do in these assays?
IL1B secr inh: 37.0; HT1080-NT tox: 1.7%; DT40 TDP1 CPT: 13µM*; DT40 TDP1 no CPT: 23.1µM*; HT1080 IDH1KD tx: -8.2%

Results for CCCCC1CC(=O)NC1(C(=O)OCC)C(=O)OCC (centres undefined) ?
IL1B secr inh: inconclusive; HT1080-NT tox: 7.0%; DT40 TDP1 CPT: 14.9%; DT40 TDP1 no CPT: -6.4%; HT1080 IDH1KD tx: -0.1%

What do the screens show for `COc1cccc(-c2cn3c(n2)sc2cc(C(=O)NCCc4ccccc4)ccc23)c1`?
DT40 TDP1 CPT: 7.31µM*; DT40 TDP1 no CPT: 7.31µM*

What do the screens show for `O=C(NC1CCCCC1)N1CCC(c2nc(-c3ccc(S(=O)(=O)N4CCCC4)cc3)no2)CC1`?
IL1B secr inh: 19.8; HT1080-NT tox: -0.8%; DT40 TDP1 CPT: 10.3µM*; DT40 TDP1 no CPT: 9.2µM*; HT1080 IDH1KD tx: -0.7%

How did Cc1ccc(O)c(CP(=O)(c2ccccc2)c2ccccc2)c1 do in these assays?
IL1B secr inh: -6.8; HT1080-NT tox: 3.1%; DT40 TDP1 CPT: inconclusive; DT40 TDP1 no CPT: inconclusive; HT1080 IDH1KD tx: 4.0%

Results for CCNC(=S)N(Cc1ccco1)Cc1cc2cc3c(cc2[nH]c1=O)OCCO3 ?
IL1B secr inh: 45.7; HT1080-NT tox: -6.7%; DT40 TDP1 CPT: inconclusive; DT40 TDP1 no CPT: inconclusive; HT1080 IDH1KD tx: -5.6%

Results for COCCn1c(=O)[nH]c2cc(C(=O)N3CCN(c4ccc(OC)cc4)CC3)ccc2c1=O ?
IL1B secr inh: 27.1; HT1080-NT tox: 2.6%; DT40 TDP1 CPT: -31.2%; DT40 TDP1 no CPT: inconclusive; HT1080 IDH1KD tx: 6.8%

What do the screens show for `Cc1ccc(NC(=O)C2CC(Cl)=CCC2C(=O)O)c([N+](=O)[O-])c1` (centres undefined)?
IL1B secr inh: 9.3; HT1080-NT tox: -4.4%; DT40 TDP1 CPT: 5.4%; DT40 TDP1 no CPT: inconclusive; HT1080 IDH1KD tx: -6.4%

What do the screens show for `CC(C)=CCn1c2ccc(NC(=O)NCc3ccc(F)cc3)cc2c(=O)n1C`?
IL1B secr inh: 67.5; HT1080-NT tox: inconclusive; DT40 TDP1 CPT: 2.06µM*; DT40 TDP1 no CPT: 1.64µM*; HT1080 IDH1KD tx: 2.31µM*

How did O=C(N/N=C/c1cc([N+](=O)[O-])ccc1O)C1CC1 do in these assays?
IL1B secr inh: 72.3; HT1080-NT tox: inconclusive; DT40 TDP1 CPT: inconclusive; DT40 TDP1 no CPT: 18.4µM*; HT1080 IDH1KD tx: inconclusive

How did CC(C)COc1ccc(-c2cc(C(=O)NN)[nH]n2)cc1 do in these assays?
IL1B secr inh: 30.9; HT1080-NT tox: 0.1%; DT40 TDP1 CPT: inconclusive; DT40 TDP1 no CPT: inconclusive; HT1080 IDH1KD tx: 2.0%

How did Cc1onc(-c2ccccc2Cl)c1C(=O)Nc1ccccc1C(N)=O do in these assays?
IL1B secr inh: 36.7; HT1080-NT tox: -2.9%; DT40 TDP1 CPT: inconclusive; DT40 TDP1 no CPT: inconclusive; HT1080 IDH1KD tx: -0.3%

Results for C[C@@H]1NS(=O)(=O)[C@H]2C[C@@H]3C=C[C@]2(O3)[C@H]1OC(=O)c1ccc(C(C)(C)C)cc1 ?
IL1B secr inh: 0.0; HT1080-NT tox: -0.6%; DT40 TDP1 CPT: 23.1µM*; DT40 TDP1 no CPT: 16.4µM*; HT1080 IDH1KD tx: -2.7%

What do the screens show for `CCCC(CCC(=O)Nc1cccc([N+](=O)[O-])c1)C(=O)O` (centres undefined)?
IL1B secr inh: 5.1; HT1080-NT tox: 0.2%; DT40 TDP1 CPT: 0.8%; DT40 TDP1 no CPT: 0.4%; HT1080 IDH1KD tx: 0.8%

Source: PubChem BioAssay (National Center for Advancing Translational Sciences (NCATS))
